Experimental data taken from PubChem BioAssay (EPA / NIEHS).
“And” between values parts separate entries of the source, which are not always exact repeats. Identical values can stand only once. Inconclusive results are not listed. The source made the active and inactive calls. How the source made its calls, unless noted: active means hit-call score of the fitted dose curve at least 0.9, where 1 is the maximum; inconclusive means response in the unintended direction; inactive means score below 0.9.

What was measured:
[1] = TOX21_p53_BLA_p5_viability: Viability Assessment in the Tox21 HCT-116 p53 Agonism Beta-lactamase Assay, Phase 5 (AID 2283600)
Outline: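 HCT-116 p53 beta-lactamase reporter cells, 4000/well, were exposed to compound (pin transfer, 217-fold dilution) for 16 hours at 37C. Cellular ATP was read by CellTiter-Glo luminescence after 30 min at room temperature.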

[2] = molecular target: Cellular tumor antigen p53 (Homo sapiens) (UniProt P04637); assay: TOX21_p53_BLA_p4_ratio: Tox21 HCT-116 p53 Agonism Beta-lactamase Assay, Ratio, Phase 4 (AID 2283601)
Outline: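 HCT-116 p53 beta-lactamase reporter cells (4000/well) preincubated 5 h, then compound (217-fold dilution of DMSO stock) for 16 h at 37C. CCF4-AM substrate added 2 h at room temperature; 460/530 nm emission ratio fitted upward versus DMSO.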

[3] = CEETOX_H295R_MTT_cell_viability: Viability Assessment in the CeeTox HT-H295R MTT Assay (AID 2283718; active means hit-call score of the fitted dose curve at least 0.9, where 1 is the maximum; inactive means score below 0.9)
Outline: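 Human H295R adrenal cells, prestimulated 48 h with 10 uM forskolin, were exposed 48 h to chemicals in 0.1% DMSO. Viability was measured in the same wells by MTT (0.5 mg/ml, 4 h, 37 C), absorbance 570/650 nm, as percent of controls.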

[4] = ACEA_AR_agonist_AUC_viability: ACEA Biosciences xCELLigence Real-Time Cell Analysis on Androgen Receptor Agonism for Viability (AID 2283775);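 on AC50: viability read 80 hours after compound addition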
Outline: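 Read-out is area under the impedance curve at 80 h post-dose in 22Rv1 cells, with DMSO as baseline and signal loss taken as reduced viability. Compounds ran in duplicate from 100 uM final.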

[5] = ACEA_AR_antagonist_AUC_viability: ACEA Biosciences xCELLigence Real-Time Cell Analysis on Androgen Receptor Antagonism for Viability (AID 2283776);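 further: area under impedance growth curve at 80 h after dosing as viability; hits lower the growth signal relative to DMSO meaning cytotoxicity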
Outline: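 22Rv1 human prostate cancer cells were seeded on electrode plates, monitored overnight, then exposed to eight 1:4 dilutions from 100 uM final. Impedance-based growth kinetics at 80 h gave an AUC viability endpoint normalized to DMSO.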

[6] = test system: Thyroperoxidase (TPO), gene 54314; assay: CCTE_Simmons_AUR_rTPO: CCTE's Amplex UltraRed Assay for Thyroperoxidase (TPO) Inhibition, Simmons Lab (AID 2283662);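 on AC50: potency for loss of signal meaning inhibition of peroxidase activity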
Outline: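 Rat thyroid microsomes (5 ug protein) with 25 uM Amplex UltraRed and 300 uM H2O2 in 200 mM phosphate buffer, 30 min at 37C in dark; fluorescence 544/590 nm. Eight concentrations, 5 nM–87.5 uM final, 0.5% DMSO, triplicate biological replicates.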

[7] = CCTE_Simmons_CellTiterGLO_HEK293T: Viability Assessment in CCTE's Assays for Thyroperoxidase (TPO) Inhibition, Simmons Lab (AID 2283665);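 on AC50: cells exposed to compound for 24 h before readout; actives reduce ATP signal below DMSO vehicle meaning cytotoxicity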
Outline: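 HEK293T cells in DMEM with 1% FBS were dosed with 8 concentrations (5 nM–87.5 uM final, 0.5% DMSO) for 24 hr at 37C; ATP content was read by CellTiter-Glo luminescence, loss-of-signal versus DMSO, three biological replicates.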

[8] = molecular target: Luciferin 4-monooxygenase (Photinus pyralis) (UniProt P08659); assay: CCTE_Simmons_QuantiLum_inhib_2: CCTE's Firefly Luciferase Inhibition Assay, Simmons Lab (AID 2283767);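 on AC50: potency for inhibitors that lower luciferase luminescence relative to DMSO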
Outline: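 Recombinant firefly luciferase (5 ng/well, 200 mM potassium phosphate with 1 mg/ml BSA) was exposed to 8 concentrations from 5 nM to 87.5 uM (final, 0.5% DMSO) for 30 min at 37C in the dark. Loss of luminescence versus DMSO was read after injecting D-luciferin/ATP-analogue reagent.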

[9] = molecular target: zebrafish Estrogen Receptor (ESR1), esr1 (gene 259252) (UniProt P57717); assay: ATG_zfER1_XSP1: Attagene TRANS-FACTORIAL Multi-Species (XSP1) HepG2 Assay for zebrafish Estrogen Receptor (ESR1) (AID 2283772)
Outline: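 HepG2 cells transiently transfected with a GAL4-UAS reporter and chimeric zebrafish ER-Gal4, dosed 24 h with 3 nM 6-alpha-fluorotestosterone present. Reporter mRNA measured by RT-PCR and capillary electrophoresis; gain of signal versus DMSO.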

[10] = test system: zebrafish Estrogen Receptor (ESR2B), gene 317733; assay: ATG_zfER2b_XSP1: Attagene TRANS-FACTORIAL Multi-Species (XSP1) HepG2 Assay for zebrafish Estrogen Receptor (ESR2B) (AID 2283773)
Outline: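 HepG2 cells transiently transfected with GAL4-UAS reporter units for chimeric zebrafish ER2b-Gal4, with 3 nM 6-alpha-fluorotestosterone present; reporter mRNA measured 24 h after dosing by RT-PCR and capillary electrophoresis, gain versus DMSO.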

[11] = test system: frog Estrogen Receptor (ESR2), gene 100174814; assay: ATG_frER2_XSP1: Attagene TRANS-FACTORIAL Multi-Species (XSP1) HepG2 Assay for frog Estrogen Receptor (ESR2) (AID 2283774)
Outline: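 HepG2 cells transiently transfected with GAL4-UAS reporter units expressing chimeric frog ER-Gal4; 3 nM 6-alpha-fluorotestosterone present. After 24 h dosing, reporter mRNA quantified by RT-PCR and capillary electrophoresis; gain-of-signal fitted relative to DMSO.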

[12] = test system: frog Estrogen Receptor (ESR1), gene 398734; assay: ATG_frER1_XSP1: Attagene TRANS-FACTORIAL Multi-Species (XSP1) HepG2 Assay for frog Estrogen Receptor (ESR1) (AID 2283777)
Outline: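 HepG2 cells transiently transfected with frog ER–GAL4 chimera and GAL4-UAS reporter, with 3 nM 6-alpha-fluorotestosterone present; 24 h dosing, reporter mRNA quantified by RT-PCR and capillary electrophoresis, gain of signal versus DMSO.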

[13] = test system: zebrafish Estrogen Receptor (ESR2A), gene 317734; assay: ATG_zfER2a_XSP1: Attagene TRANS-FACTORIAL Multi-Species (XSP1) HepG2 Assay for zebrafish Estrogen Receptor (ESR2A) (AID 2283778)
Outline: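 HepG2 cells transiently transfected with GAL4-UAS reporter units driven by a zebrafish ESR2A–Gal4 chimera; 24 h compound exposure with 3 nM 6-alpha-fluorotestosterone present. Reporter mRNA measured by RT-PCR with fluorescent capillary electrophoresis, fitted positive versus DMSO.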

[14] = molecular target: chicken Estrogen Receptor (ESR1), ESR1 (gene 396099) (UniProt P06212); assay: ATG_chERa_XSP1: Attagene TRANS-FACTORIAL Multi-Species (XSP1) HepG2 Assay for chicken Estrogen Receptor (ESR1) (AID 2283779)
Outline: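 HepG2 cells transiently transfected with GAL4-UAS reporter units for chimeric chicken ERα-Gal4, dosed 24 h with 3 nM 6-alpha-fluorotestosterone present. Reporter mRNA by RT-PCR and capillary electrophoresis; gain-of-signal fit versus DMSO.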

[15] = test system: turtle Estrogen Receptor (ESR1), gene 101933533; assay: ATG_trERa_XSP1: Attagene TRANS-FACTORIAL Multi-Species (XSP1) HepG2 Assay for turtle Estrogen Receptor (ESR1) (AID 2283781)
Outline: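 Turtle ERa as a GAL4 chimera in transiently transfected HepG2 cells; reporter mRNA quantified 24 h after dosing by RT-PCR and capillary electrophoresis. 3 nM 6-alpha-fluorotestosterone present; gain of signal versus DMSO.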

[16] = STM_H9_OrnCyssISnorm_ratio: Stemina devTOX quickPredict H9 human embryonic stem cell (hESC)-based Assay for Ornithine (ORN):Cystine (CYSS) Ratio (AID 2283714)
Outline: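 Undifferentiated H9 hESCs exposed 72 h, media and compound replaced every 24 h; final 24-h conditioned media deproteinized and analysed by UPLC-HRMS against C13 spike-ins. Value is the internal-standard-normalized ORN/CYSS ratio versus 0.1% DMSO.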

Cellular tumor antigen p53 (Homo sapiens), sequence (P04637 whole entry, looked up): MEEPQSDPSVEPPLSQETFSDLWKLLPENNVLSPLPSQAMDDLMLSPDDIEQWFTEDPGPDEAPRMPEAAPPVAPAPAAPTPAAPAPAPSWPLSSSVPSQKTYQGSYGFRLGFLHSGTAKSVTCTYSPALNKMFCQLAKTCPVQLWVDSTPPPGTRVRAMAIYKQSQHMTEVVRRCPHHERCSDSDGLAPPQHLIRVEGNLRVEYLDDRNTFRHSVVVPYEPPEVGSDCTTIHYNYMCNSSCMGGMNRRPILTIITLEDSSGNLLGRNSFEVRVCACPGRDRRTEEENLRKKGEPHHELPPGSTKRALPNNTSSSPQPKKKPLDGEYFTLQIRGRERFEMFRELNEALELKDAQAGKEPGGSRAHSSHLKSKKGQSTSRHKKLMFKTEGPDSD
Luciferin 4-monooxygenase (Photinus pyralis), sequence (P08659 whole entry, looked up): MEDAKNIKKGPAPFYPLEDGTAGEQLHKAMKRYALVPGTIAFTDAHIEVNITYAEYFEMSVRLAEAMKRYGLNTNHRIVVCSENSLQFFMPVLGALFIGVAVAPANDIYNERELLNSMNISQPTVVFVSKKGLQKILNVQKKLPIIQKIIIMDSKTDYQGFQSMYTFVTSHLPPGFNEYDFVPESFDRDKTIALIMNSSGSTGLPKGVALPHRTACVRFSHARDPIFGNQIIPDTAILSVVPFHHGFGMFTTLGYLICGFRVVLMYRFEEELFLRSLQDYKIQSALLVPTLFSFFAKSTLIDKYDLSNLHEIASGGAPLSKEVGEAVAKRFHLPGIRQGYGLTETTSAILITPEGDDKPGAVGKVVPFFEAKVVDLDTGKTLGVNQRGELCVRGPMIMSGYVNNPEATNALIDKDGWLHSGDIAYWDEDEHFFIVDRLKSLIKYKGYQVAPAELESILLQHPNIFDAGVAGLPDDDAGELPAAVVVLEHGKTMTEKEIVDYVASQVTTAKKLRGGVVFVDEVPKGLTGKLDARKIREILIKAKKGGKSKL
chicken Estrogen Receptor (ESR1), ESR1 (gene 396099), sequence (P06212 whole entry, looked up, the tested form may be a part): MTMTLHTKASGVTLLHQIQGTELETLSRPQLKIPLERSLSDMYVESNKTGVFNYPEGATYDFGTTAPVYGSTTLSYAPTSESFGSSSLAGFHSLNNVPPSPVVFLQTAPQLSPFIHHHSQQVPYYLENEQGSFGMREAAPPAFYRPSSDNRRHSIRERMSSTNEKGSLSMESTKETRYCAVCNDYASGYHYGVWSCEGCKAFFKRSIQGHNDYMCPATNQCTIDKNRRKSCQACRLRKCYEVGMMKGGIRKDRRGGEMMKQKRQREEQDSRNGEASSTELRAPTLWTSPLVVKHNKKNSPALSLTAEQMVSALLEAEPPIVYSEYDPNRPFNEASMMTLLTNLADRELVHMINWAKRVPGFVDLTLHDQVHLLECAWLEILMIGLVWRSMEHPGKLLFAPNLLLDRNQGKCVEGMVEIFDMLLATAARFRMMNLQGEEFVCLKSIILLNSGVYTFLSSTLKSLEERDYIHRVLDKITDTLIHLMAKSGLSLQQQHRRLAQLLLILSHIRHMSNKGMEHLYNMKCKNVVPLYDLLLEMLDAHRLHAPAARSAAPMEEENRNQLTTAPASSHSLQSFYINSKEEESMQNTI
zebrafish Estrogen Receptor (ESR1), esr1 (gene 259252), sequence (P57717 whole entry, looked up, the tested form may be a part): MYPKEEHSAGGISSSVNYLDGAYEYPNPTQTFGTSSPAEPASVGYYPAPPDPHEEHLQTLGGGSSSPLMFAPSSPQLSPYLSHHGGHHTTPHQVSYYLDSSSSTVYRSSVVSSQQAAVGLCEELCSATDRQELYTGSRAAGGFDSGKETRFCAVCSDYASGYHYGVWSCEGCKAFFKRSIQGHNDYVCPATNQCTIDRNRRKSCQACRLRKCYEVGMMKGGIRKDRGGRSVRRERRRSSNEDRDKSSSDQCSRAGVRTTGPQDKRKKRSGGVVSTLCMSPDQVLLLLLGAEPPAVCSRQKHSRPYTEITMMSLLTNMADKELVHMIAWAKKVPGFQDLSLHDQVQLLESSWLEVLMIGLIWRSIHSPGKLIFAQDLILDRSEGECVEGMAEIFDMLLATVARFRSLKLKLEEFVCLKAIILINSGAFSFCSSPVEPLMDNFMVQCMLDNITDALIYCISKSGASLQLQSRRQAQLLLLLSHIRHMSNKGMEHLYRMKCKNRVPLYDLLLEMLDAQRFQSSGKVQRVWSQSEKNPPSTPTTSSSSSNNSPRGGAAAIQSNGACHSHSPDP

O=C1C=CC(=O)N1c1ccccc1
AC50 [1]: 74.9 µM (active)
AC50 [2]: 77.5 µM (active)
outcome [3]: inactive
outcome [4]: inactive
outcome [5]: inactive

CCOC(=O)CCC(C)=O
outcome [1]: inactive
outcome [2]: inactive

Cc1cc(O)c(C(C)(C)C)cc1C(C)(C)C
AC50 [1]: 34.3 µM (active)
AC50 [2]: 44.8 µM (active)
outcome [3]: inactive

CO[Si](CCCOCC1CO1)(OC)OC (stereo unspecified)
outcome [1]: inactive
outcome [2]: inactive

COC(=O)c1ccc(C=O)cc1
outcome [1]: inactive
outcome [2]: inactive

Cc1cc(=O)[nH]c(C(C)C)n1
outcome [1]: inactive
outcome [2]: inactive

CCC(Cc1c(I)cc(I)c(N)c1I)C(=O)O (stereo unspecified)
outcome [1]: inactive
outcome [2]: inactive
outcome [4]: inactive
outcome [5]: inactive

Cc1ccc(O)c(-n2nc3ccccc3n2)c1
outcome [1]: inactive
outcome [2]: inactive
outcome [6]: inactive
AC50 [7]: 21 µM (active)
AC50 [8]: 1.54 µM (active)
outcome [4]: inactive
outcome [5]: inactive

Cc1ccc([N+](=O)[O-])c(C)c1
outcome [1]: inactive
outcome [2]: inactive
outcome [4]: inactive

CCc1cc(Cc2cc(CC)c(N)c(CC)c2)cc(CC)c1N
outcome [1]: inactive
outcome [2]: inactive
outcome [4]: inactive

CCC(C)CO (stereo unspecified)
outcome [1]: inactive
outcome [2]: inactive

C[C@]12CC[C@H]3C(=CCc4cc(O)ccc43)[C@@H]1CCC2=O
outcome [1]: inactive
outcome [2]: inactive
AC50 [6]: 13.9 µM (active)
AC50 [7]: 87.7 µM (active)
outcome [3]: inactive
AC50 [8]: 47 µM (active)
AC50 [9]: 0.0231 µM (active)
AC50 [10]: 0.0172 µM (active)
AC50 [11]: 0.0196 µM (active)
outcome [5]: inactive
AC50 [12]: 0.0202 µM (active)
AC50 [13]: 0.0139 µM (active)
AC50 [14]: 0.00659 µM (active)
AC50 [15]: 0.00594 µM (active)

CN(N=O)C(=O)N[C@@H]1[C@@H](O)[C@H](O)[C@@H](CO)O[C@@H]1O
outcome [1]: inactive
outcome [2]: inactive

CCN=c1cc2oc3cc(NCC)c(C)cc3c(-c3ccccc3C(=O)OCC)c-2cc1C
AC50 [1]: 60.8 µM (active) and 63.2 µM (active)
AC50 [2]: 35.8 µM (active) and 44.5 µM (active)
AC50 [16]: 0.0769 µM (active)
AC50 [4]: 0.0138 µM (active)
AC50 [5]: 0.0138 µM (active)

CC(C)OC=O
outcome [1]: inactive
outcome [2]: inactive
outcome [6]: inactive
outcome [7]: inactive
outcome [8]: inactive
outcome [4]: inactive

CC(O)C#CC(C)O (stereo unspecified)
outcome [1]: inactive
outcome [2]: inactive

CCC/C=C/CO
outcome [1]: inactive
outcome [2]: inactive

Brc1nc2ccccc2s1
outcome [1]: inactive
outcome [2]: inactive

CCCCC(CC)COC(=O)c1ccc(N(C)C)cc1 (stereo unspecified)
outcome [1]: inactive
outcome [2]: inactive
outcome [3]: inactive
outcome [4]: inactive
outcome [5]: inactive

CSc1ccc(Cl)cc1
outcome [1]: inactive
outcome [2]: inactive

O=S(=O)(O)c1ccc(Cl)cc1
outcome [1]: inactive
outcome [2]: inactive

CCN=C1C=CC(=C(c2ccc(N(CC)CC)cc2)c2ccc(N(CC)CC)cc2)c2ccccc21
AC50 [1]: 69.4 µM (active)
AC50 [2]: 50 µM (active)
AC50 [6]: 33.4 µM (active)
AC50 [7]: 1.72 µM (active)
AC50 [16]: 0.151 µM (active)
AC50 [8]: 7.95 µM (active)
outcome [4]: inactive
AC50 [5]: 0.134 µM (active)

CC(C)(C)C(=O)C1C(=O)c2ccccc2C1=O
outcome [1]: inactive
outcome [2]: inactive

CC(C)OC(=O)COc1ccc(Cl)cc1Cl
outcome [1]: inactive
outcome [2]: inactive

CCCCCCCC/C=C\CCCCCCCC(=O)N(C)CC(=O)O
AC50 [1]: 43.7 µM (active)
AC50 [2]: 83.7 µM (active)
AC50 [6]: 16.4 µM (active)
AC50 [7]: 24.4 µM (active)
outcome [8]: inactive

CC(C)CCCC(C)CCO (stereo unspecified)
outcome [1]: inactive
outcome [2]: inactive

CCCCOC(=O)[C@H](C)O
outcome [1]: inactive
outcome [2]: inactive

CC(=O)CCC(C)C
outcome [1]: inactive
outcome [2]: inactive
outcome [4]: inactive
